From PubChem BioAssay (NCATS)
“And” between values parts separate entries of the source, which are not always exact repeats. Identical values can stand only once. Results filed as inconclusive are left out. The source made the active and inactive calls. Calls follow the shape of the dose curve; as a rule, active = well fitted cell-killing curve with a large enough effect; inconclusive = small, poorly fitted or top-dose-only effect; inactive = flat fitted curve, though single readings scatter.

Assay: Cellular viability qHTS for adrenocortical cancer (ACC) cell line SW-13 (AID 1963989); also: nearly all actives have a fitted effect of over 65% in size;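 as to activity (max response): cells grown in serum-free medium with ITS supplement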
Conditions: SW-13 ACC cells viability, CellTiter-Glo, 48 h; activity (max response): hits give low values
Text: PI: Naris Nilubol, MD Surgical Oncology Program, National Cancer Institute (NCI) National Institute of Health (NIH), Bethesda, Maryland Adrenocortical cancer (ACC) is a rare malignancy with poor survival outcomes and few treatment options. Currently, mitotane is the only FDA-approved therapy for ACC. Although adjuvant radiation therapy is rarely utilized, it has the potential to improve survival in select cases. Through a quantitative high-throughput drug screen (qHTS), we identified auranofin (AF), a thioredoxin reductase (TXNRD) inhibitor, as a promising candidate drug. This study aims to evaluate whether AF can enhance the efficacy of radiation therapy in the treatment of ACC. Two human ACC cell lines, SW-13 and NCI-H295R, were screened using the National Center for Advancing Translational Sciences (NCATS) Pharmaceutical Collection (NPC) and the Mechanism Interrogation PlatE (MIPE) library (~4,991 compounds). CellTiter-Glo (Cat # G7570, Promega, Madison, WI) was utilized to measure cell viability. Described herein are the results of the corresponding viability assay.
PROTOCOL TABLE (as described by Inglese J, Shamu CE and Guy RK. 2007) SEQUENCE No. (e.g., 1, 2, 3, etc.); […] (e.g., Cells, Incubation, Reagent, etc.); VALUE; DESCRIPTION. 1; Cells; 5 uL; white, solid-bottom, 1536-well tissue-culture treated plates. 2; Time; overnight culture at 37C with 5% CO2. 3; Compounds and control; 23 nL; Kalypsis pin tool (Wako USA) equipped with a 1536-well pin head to transfer to the assay plates. 4; Time; 48 hours; 37C with 5% CO2. 5; Reagent; 4 uL; CellTiter-Glo luminescent substrate mix. 6; Time; 20 min at room temperature. 7; Detection; Luminescence; ViewLux plate reader NOTES (numbers refer to Sequence numbers above) 1. SW13 cells were harvested from a T175 flask and resuspended in ITS-supplemented DMEM serum-free medium at a concentration of 300 000 cells/mL. Then 5 uL of resuspended cells were dispensed into each well of white, solid-bottom, 1536-well tissue-culture-treated plates using a multidrop combi dispenser. The plates were covered with stainless steel gasket lids. 2-3. The plates were cultured overnight at 37C with 5% CO2. Twenty-three nL of compounds (eight selected concentrations from the NPC / MIPE) or positive control (10 mM stock of bortezomib) in DMSO was transferred to each well of the assay plate using a pin tool (Kalypsys, San Diego, CA, USA). The final concentration of the compounds in the 5 uL assay volume ranged from 0.5 nM to 46 uM. 4-6. After 48 hours of incubation at 37C and 5% CO2, 4 uL of CellTilter-Glo luminescent substrate mix (Promega, Madison, WI, USA) was added to each well. Then the plates were incubated for 20 minutes at room temperature. 7. After incubation, luminescence was measured using a ViewLux plate reader (PerkinElmer, Waltham, MA, USA) with a clear filter was used to measure the number of metabolically competent cells. To determine compound activity in the qHTS assay, the titration-response data for each sample was plotted and modeled by a four-parameter logistic fit yielding IC50 and efficacy (maximal response) values. […] REFERENCES: Inglese J, Shamu CE and Guy RK, Reporting data from high throughput screening of small molecule libraries, Nature Chemical Biology, 2007, 3(8): 438-441. doi.org/10.1038/nchembio0807-438.
% is scaled to controls: 0 for no effect and ±100 for the full control effect; potency is read from the fitted curve at half-maximal effect.

Compound	Potency	activity (max response)
C=CC(=O)Nc1cccc(Sc2nc(Nc3ccc(N4CCN(C)CC4)cc3)ncc2Cl)c1	2 µM (active)	–
Cc1[nH]c(/C=C2\C(=O)Nc3ccc(F)cc32)c(C)c1C(=O)NC[C@H](O)CN1CCOCC1	–	-9.94% (inactive)
CN1CCN(CCOc2cc(OC3CCOCC3)c3c(Nc4c(Cl)ccc5c4OCO5)ncnc3c2)CC1	3.98 µM (active)	–
CC(=O)N1CCN(c2ccc(O)cc2)CC1	–	7.26% (inactive)
Cc1nn(C)c(COc2ccc(N3CCN(S(=O)(=O)N(C)C)CC3)cc2)c1-c1cccc2c(CCCOc3cccc4ccccc34)c(C(=O)O)n(CCN3CCOCC3)c12	–	-16.3% (inactive)
O=C(/C=C/c1cccc(S(=O)(=O)Nc2ccccc2)c1)NO	3.55 µM (active)	–
Cn1cnc([N+](=O)[O-])c1Sc1ncnc2nc[nH]c12	5.01 µM (active) and 9.2 µM (active) and 7.94 µM (active)	–
C1CCC(C(CC2CCCCN2)C2CCCCC2)CC1 (stereo not given)	7.08 µM (active)	–
COc1ncc(Nc2ncc([C@H](C)N3CCN(S(C)(=O)=O)CC3)cc2-c2nc(C)nc(N)n2)cc1F	–	-5.36% (inactive)
OC[C@H](Cc1ccccc1)Nc1nc(Oc2ccc3c(c2)CCC3)nc2c1ncn2Cc1ccc(-c2ccccc2)cc1	–	-12.9% (inactive)
C/C=C/c1ccc(O)c(OC)c1	–	1.66% (inactive)
Cc1ccc(C(=O)c2ccc(CC(=O)O)n2C)cc1	–	4.18% (inactive)
NS(=O)(=O)c1ccc(N2CCCCS2(=O)=O)cc1	–	16.4% (inactive)
COC(=O)[C@H](CCCN=C(N)N)NS(=O)(=O)c1ccc(C)cc1	–	6.08% (inactive)
CCCCCCCCCCCC(CC1OC(=O)C1CCCCCC)OC(=O)C(CC(C)C)NC=O (stereo not given)	–	11.6% (inactive)
CC1=C(c2ccc(O)cc2)[C@H](c2ccc(OCCN3CCCCC3)cc2)Oc2cc(O)ccc21	–	-12% (inactive)
Cc1c(C)c2c(c(C)c1OC(=O)c1cccnc1)CC[C@@](C)(CCC[C@H](C)CCC[C@H](C)CCCC(C)C)O2	–	-0.414% (inactive)
CN[C@@H](C)C(=O)N[C@H](C(=O)N1CCC[C@H]1C(=O)Nc1sc(-c2ncco2)nc1-c1ccccc1)C1CCCCC1	–	-5.71% (inactive)
NC(N)=NS(=O)(=O)c1ccc(N)cc1	–	7.35% (inactive)
C[C@@H]1C(=O)OC2[C@H](O)[C@]34[C@H]5C[C@@H](C(C)(C)C)[C@]36[C@@H](OC(=O)[C@@H]6O)O[C@@]4(C(=O)O5)[C@]21O (stereo not given in full)	–	5.05% (inactive)

Compound	Potency	activity (max response)
COCCNc1cc(NC(=O)N2CCCc3cc(CN4CCN(C)CC4=O)c(C=O)nc32)ncc1C#N	–	-2.64% (inactive)
Nc1ccc(S(=O)(=O)Nc2ccc(Cl)nn2)cc1	–	1.77% (inactive)
O=S(=O)(O)c1cc(I)c(O)c2ncccc12	–	0.547% (inactive)
CC1=C[C@@H]2[C@@H]([C@@H](O)C[C@@]3(C)[C@H]2C[C@@H](C)[C@]3(O)C(=O)CO)[C@@]2(C)Cc3cnn(-c4ccccc4)c3C=C12	22.4 µM (active)	–
Oc1ccccc1-c1nnco1	–	12.7% (inactive)
Cc1onc(-c2c(Cl)cccc2Cl)c1C(=O)Cl	–	17.1% (inactive)
Nc1ncnc2c1c(-c1cccc(OCc3ccccc3)c1)cn2C1CC(CN2CCC2)C1 (stereo not given)	–	12.1% (inactive)
CO[C@@H]1COCC[C@@H]1N[C@@H]1CC[C@@](C(=O)N2CCc3ncc(C(F)(F)F)cc3C2)(C(C)C)C1	–	-5.19% (inactive)
CC(C)n1ncnc1-c1cn2c(n1)-c1ccc(O[C@@H](C)C(N)=O)cc1OCC2	–	-4.9% (inactive)
COc1cc(C(=O)NC(N)=Nc2ccc(C)c(NC(=O)c3ccc(-c4ccccc4)cc3)c2)cc(OC)c1OC	11.2 µM (active)	–
CN[C@@H](C)[C@H]1[C@H](O)C[C@@]2(C)[C@@H]3CC[C@H]4C(C)(C)[C@@H](NC)CC[C@@]45C[C@@]35CC[C@]12C	–	-3.37% (inactive)
O=C(Oc1ccccc1C(=O)O)c1ccccc1O	–	-2.11% (inactive)
c1cc(-c2sc(-c3ccncc3)c(-c3ccncc3)c2-c2ccncc2)ccn1	–	2.5% (inactive)
CC(C)(C)c1nc2c3cc[nH]c(=O)c3c3cc(F)ccc3c2[nH]1	–	-16.1% (inactive)
O=C1CCCc2c(O)cccc21	–	-6.15% (inactive)
CCOC(N)=O	–	11.5% (inactive)
Cc1ccc(S(=O)(=O)NC(=O)NC2CCCCC2)cc1	–	8.41% (inactive)
NC[C@H]1O[C@H](O[C@@H]2[C@@H](O)[C@@H](O[C@H]3O[C@H](CO)[C@@H](O)[C@H](N)[C@@H]3O)[C@H](N)C[C@@H]2N)[C@H](O)[C@@H](O)[C@H]1O	–	12.9% (inactive)
COc1cc(N2CCC(N3CCN(C)CC3)CC2)ccc1Nc1ncnc(Nc2ccccc2S(=O)(=O)C(C)C)n1	11.2 µM (active)	–
CCNC(=O)/C=C/c1cccc(Br)c1	–	-10.3% (inactive)
